Source: PubChem BioAssay (NCATS)
Several values for one entry are separate records, joined by “and”; a condition that tells them apart may be missing. Identical values can stand only once. Inconclusive results are not listed. Activity calls are given as the source filed them. The call rests on the fitted dose curve; in most records, active means well fitted curve in the direction sought with a large enough effect; inconclusive means small, poorly fitted or top-dose-only effect, or another doubt; inactive means no such curve, though single readings can be large; an effect the other way counts as inactive or inconclusive.

Legend:
[1] = Viability qHTS for spleen associated tyrosine kinase inhibitor (SYKi) naive MV4-11 cells (AID 1963823); details: MV4-11 AML viability, CellTiter-Glo luminescence, 72 h; series mostly up to 45 µM; further: nearly all actives have a fitted effect of over 40% in size
Outline: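 Cells: MV4-11, SYK inhibitor naive, 500 per well. Treatment: library compounds, 72 hr, 37 C, 5% CO2. Read-out: CellTiter-Glo luminescence after 10 min RT.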

[2] = Viability qHTS for spleen associated tyrosine kinase inhibitor (SYKi) drug resistant MV4-11 cells (AID 1963824); details: SYKi-resistant MV4-11 viability, CellTiter-Glo, 72 h; series mostly up to 45 µM; further: nearly all actives have a fitted effect of over 35% in size
Outline: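 CellTiter-Glo luminescence, read 10 min after reagent addition, reports viability after a 72 hr compound exposure. Cells are an MV4-11 line made resistant to SYK inhibition, seeded at 500 per well onto compound-containing plates.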

[3] = Quantitative highthroughput screen to assess conditional lethalithy of NOMO1 cells grown in RPMI1640 with dialyzed fetal bovine serum (RPMI+ds) (AID 1963877); details: NOMO1 in RPMI+dialyzed FBS viability, ATP luminescence, 48 h; series mostly up to 45.8 µM; further: nearly all actives have a fitted effect of over 30% in size
Outline: (§1)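 Each medium arm—HPLM with 10% dialyzed FBS, or RPMI1640 with 5 mM glucose and 10% untreated or dialyzed FBS—was screened against an 11-point, 3-fold compound titration for 48 h at 37 °C, with CellTiter-Glo luminescence as endpoint.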

[4] = Quantitative highthroughput screen to assess conditional lethalithy of SEM cells grown in Human Plasma-Like Medium with dialyzed fetal bovine serum (HPLM+ds) (AID 1963882); details: SEM B-ALL cells in HPLM+ds, CellTiter-Glo viability, 48 h; series mostly up to 45.8 µM; further: nearly all actives have a fitted effect of over 35% in size
Outline: as §1

[5] = Cellular viability qHTS for adrenocortical cancer (ACC) cell line SW-13 (AID 1963989); details: SW-13 ACC cells viability, CellTiter-Glo, 48 h; activity (max response): hits give low values; further: nearly all actives have a fitted effect of over 65% in size;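 on activity (max response): cells grown in serum-free medium with ITS supplement; on the % scale 0 is the no-effect control and ±100 the full control effect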
Outline: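 IC50 and maximal-response values come from four-parameter logistic fits of titration data. SW-13 cells in serum-free medium received compounds (up to 46 uM final) for 48 h before CellTiter-Glo luminescence.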

[6] = Cellular viability qHTS for adrenocortical cancer (ACC) cell line NCI-H295R (AID 1963990); details: CellTiter-Glo ATP luminescence, 48 h; series mostly up to 46.1 µM; further: nearly all actives have a fitted effect of over 60% in size;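 on activity change, negative = viability loss: 0% = DMSO only wells and -100% = full killing with cytotoxic reference compound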
Outline: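 Adrenocortical carcinoma cells, suspended at 300 000 cells/mL in serum-free DMEM plus ITS, rested overnight before pin transfer of compound. After two days' incubation, ATP-dependent luminescence was recorded and curve-fitted.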

[7] = Quantitative highthroughput screen to assess conditional lethalithy of NOMO1 cells grown in Human Plasma-Like Medium with dialyzed fetal bovine serum (HPLM+ds) (AID 1963878); details: NOMO1 AML cells in HPLM+ds, CellTiter-Glo viability, 48 h; series mostly up to 45.8 µM; further: nearly all actives have a fitted effect of over 35% in size;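 on Viability: 100% = DMSO wells and 0% = empty wells on each plate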
Outline: as §1

[8] = Quantitative highthroughput screen to assess conditional lethalithy of SEM cells grown in RPMI1640 with unreated serum (RPMI+s) (AID 1963883); details: SEM B-ALL cells, CellTiter-Glo viability, 48 h; series mostly up to 45.8 µM; further: nearly all actives have a fitted effect of over 35% in size;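 on Viability: 100% = DMSO wells and 0% = empty wells without cells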
Outline: as §1

[9] = Quantitative highthroughput screen to assess conditional lethalithy of SEM cells grown in RPMI1640 with dialyzed fetal bovine serum (RPMI+ds) (AID 1963884); details: SEM B-ALL cells, RPMI+dialyzed FBS, CellTiter-Glo viability, 48 h; series mostly up to 45.8 µM; further: nearly all actives have a fitted effect of over 35% in size;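 on Viability: 100% = DMSO control wells and 0% = empty wells without cells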
Outline: as §1

[10] = Quantitative highthroughput screen to assess conditional lethalithy of P12 Ichikawa cells grown in Human Plasma-Like Medium with dialyzed fetal bovine serum (HPLM+ds) (AID 1963879); details: ATP luminescence, 48 h; Potency: viability; series mostly up to 45.8 µM; further: nearly all actives have a fitted effect of over 35% in size
Outline: as §1

[11] = Quantitative highthroughput screen to assess conditional lethalithy of P12 Ichikawa cells grown in RPMI1640 with dialyzed fetal bovine serum (RPMI+ds) (AID 1963880); details: ATP luminescence, 48 h; Potency: P12-Ichikawa viability; series mostly up to 45.8 µM; further: nearly all actives have a fitted effect of over 35% in size;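 on Viability: 100% = DMSO wells and 0% = empty wells on each plate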
Outline: as §1

[12] = Quantitative highthroughput screen to assess conditional lethalithy of P12 Ichikawa cells grown in RPMI1640 with untreated serum (RPMI+s) (AID 1963881); details: ATP luminescence, 48 h; Potency: viability; series mostly up to 45.8 µM; further: nearly all actives have a fitted effect of over 35% in size;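 on Viability: 100% = DMSO wells and 0% = empty wells without cells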
Outline: as §1
Potency means the concentration at half of the fitted maximal effect.

C1CCC(C(CC2CCCCN2)C2CCCCC2)CC1 (stereo not drawn)
active: Potency [1] 2950 nM | Potency [2] 2.95 µM | Potency [3] 23.5 µM | Potency [4] 14.8 µM | Potency [5] 7.08 µM | Potency [6] 7.08 µM

S=C(NCc1ccc2c(c1)OCO2)N1CCN(c2ncnc3c2oc2ccccc23)CC1
active: Potency [1] 3320 nM | Potency [2] 1.86 µM | Potency [7] 38.2 µM | Potency [8] 42.9 µM | Potency [9] 27 µM

CC(C)C[C@H](NC(=O)CNC(=O)c1cc(Cl)ccc1Cl)B(O)O
active: Potency [1] 93.4 nM | Potency [2] 0.0934 µM | Potency [3] 0.418 µM | Potency [5] 2 µM | Potency [6] 0.398 µM

Cc1cccc2c1CC[C@H](CN1CCC(c3c(Cl)cccc3Cl)CC1)C[C@@H]2O
inactive: Potency [10]
active: Potency [1] 3260 nM | Potency [2] 2.59 µM | Potency [7] 8.33 µM

CN(C)CCC=C1c2ccccc2C=Cc2ccccc21
active: Potency [1] 18600 nM | Potency [2] 14.8 µM | Potency [7] 18.7 µM
inactive: Potency [11] | Potency [8] | Potency [9]

O[C@@H](CNC[C@H](O)[C@H]1CCc2cc(F)ccc2O1)[C@@H]1CCc2cc(F)ccc2O1
inactive: Potency [10]
active: Potency [1] 10600 nM | Potency [2] 21.1 µM | Potency [7] 20.9 µM

Cc1cccc(Nc2nc(N[C@@H]3CCCC[C@H]3N)ncc2C(N)=O)c1
active: Potency [1] 934 nM | Potency [2] 2.63 µM | Potency [7] 0.935 µM | Potency [10] 1.32 µM | Potency [11] 1.87 µM | Potency [12] 3.32 µM | Potency [8] 4.18 µM | Potency [9] 2.35 µM | Potency [5] 25.1 µM | Potency [6] 28.2 µM

CCC(C(=O)O)C1CCC(C)C(C(C)C(O)C(C)C(=O)C(CC)C2OC3(C=CC(O)[C@@]4(CC[C@](C)(C5CC[C@@](O)(CC)C(C)O5)O4)O3)C(C)CC2C)O1 (stereo partly drawn)
active: Potency [1] 332 nM | Potency [2] 0.417 µM | Potency [3] 1.18 µM | Potency [8] 1.66 µM | Potency [6] 0.708 µM

O=C(Nc1cn[nH]c1-c1nc2ccc(CN3CCOCC3)cc2[nH]1)NC1CC1
active: Potency [1] 25.9 nM | Potency [2] 73.1 nM and 51.7 nM and 132 nM | Potency [7] 14.8 µM | Potency [4] 0.0833 µM | Potency [8] 0.0418 µM | Potency [9] 0.0332 µM | Potency [5] 3.16 µM | Potency [6] 20 µM

N#CCNC(=O)c1ccc(-c2ccnc(Nc3ccc(N4CCOCC4)cc3)n2)cc1
active: Potency [1] 411 nM | Potency [2] 580 nM and 934 nM | Potency [7] 23.5 µM | Potency [4] 11.8 µM | Potency [8] 10.5 µM | Potency [5] 25.1 µM

CNCCCC12CCC(c3ccccc31)c1ccccc12
inactive: Potency [8]
active: Potency [1] 18.8 µM and 14.6 µM | Potency [2] 18.4 µM | Potency [7] 18.7 µM | Potency [11] 18.7 µM | Potency [12] 18.7 µM

c1cnc2cc3c(cc2n1)C1CNCC3C1
inactive: Potency [1] | Potency [2] | Potency [7] | Potency [10] | Potency [11] | Potency [12] | Potency [4] | Potency [8] | Potency [9] | activity (max response) [5] 7.13% and 6.77% | Potency [6]

O=C(CN1C(=O)C2(CCCC2)NC[C@H]1c1cc(F)cc(F)c1)Nc1ccc2c(c1)C[C@@]1(C2)C(=O)Nc2ncccc21
inactive: Potency [1] | Potency [10] | Potency [11] | Potency [12] | Potency [4] | Potency [8] | Potency [9] | activity (max response) [5] -4.31% | Potency [6]
active: Potency [2] 18.6 µM | Potency [7] 20.9 µM

CNC(=O)c1cc(Oc2ccc(NC(=O)Nc3ccc(Cl)c(C(F)(F)F)c3)cc2)ccn1
active: Potency [1] 21.1 nM | Potency [2] 23.5 nM and 59.6 nM and 13 nM | Potency [3] 18.7 µM | Potency [5] 8.91 µM and 11.6 µM | Potency [6] 11.2 µM and 10.3 µM

CC(C)(C)NC(=O)Nc1cccc(Nc2ncc(F)c(NC(C)(C)CO)n2)c1
active: Potency [1] 1480 nM | Potency [2] 2.31 µM | Potency [10] 8.33 µM | Potency [8] 7.43 µM | Potency [9] 6.62 µM
inactive: Potency [7]

c1ccc(CNc2nc(NCc3ccccc3)c3ccccc3n2)cc1
active: Potency [1] 1860 nM | Potency [2] 2.09 µM | Potency [7] 26.4 µM | Potency [5] 3.98 µM | Potency [6] 7.08 µM
inactive: Potency [10] | Potency [9]

CNC(=O)c1c(-c2ccc(F)cc2)oc2cc(N(CCO)S(C)(=O)=O)c(C3CC3)cc12
active: Potency [7] 8.33 µM | Potency [11] 5.9 µM | Potency [12] 6.62 µM | Potency [4] 1.32 µM | Potency [9] 0.264 µM
inactive: Potency [1] | Potency [2] | activity (max response) [5] -0.986% | Potency [6]

Cc1cc(Nc2ncnc3ccc(-c4ccc(CNCCS(C)(=O)=O)o4)cc23)ccc1Oc1ccn2ncnc2c1
active: Potency [1] 11800 nM | Potency [2] 11.6 µM and 18.6 µM | Potency [7] 0.209 µM | Potency [10] 0.209 µM | Potency [11] 0.743 µM | Potency [12] 1.18 µM | Potency [4] 0.59 µM | Potency [8] 0.0935 µM | Potency [9] 0.332 µM
inactive: Potency [6]

Nc1nccc(Oc2ccc(NC(=O)c3c[nH]cc(-c4ccc(F)cc4)c3=O)cc2F)c1Cl
active: Potency [1] 29.5 nM | Potency [2] 0.0291 µM | Potency [7] 20.9 µM | Potency [11] 26.4 µM | Potency [8] 0.59 µM | Potency [5] 8.91 µM | Potency [6] 10 µM

CC(C)c1cc(C(=O)N2Cc3ccc(CN4CCN(C)CC4)cc3C2)c(O)cc1O
active: Potency [1] 33.2 nM | Potency [2] 41.1 nM and 52.5 nM | Potency [3] 0.662 µM | Potency [5] 0.398 µM | Potency [6] 0.631 µM

Cn1cnc(-c2cc3nccc(Oc4ccc(NC(=S)NC(=O)Cc5ccccc5)cc4F)c3s2)c1
active: Potency [1] 25.9 nM | Potency [2] 36.6 nM and 166 nM | Potency [10] 23.5 µM | Potency [11] 18.7 µM | Potency [12] 18.7 µM | Potency [4] 0.59 µM | Potency [8] 1.18 µM | Potency [9] 0.0662 µM | Potency [5] 22.4 µM

CC(C)(S)[C@@H](N)C(=O)O
inactive: viability (% of control) [1] 88.9% [at 4.97 µM] | viability, % of control [2] 89% [at 4.97 µM] | Potency [10] | Potency [11] | Potency [12] | activity (max response) [5] 0.215% | activity change, negative = viability loss [6] -1.21% [at 3.81 µM]

CCn1cc(-c2ccnc3[nH]c(-c4cccc(CN(C)C)c4)cc23)c(-c2ccc(NC(=O)N(C)C)cc2)n1
active: Potency [1] 103 nM and 83.3 nM | Potency [2] 282 nM and 235 nM | Potency [10] 0.0662 µM | Potency [11] 0.0833 µM | Potency [12] 0.0833 µM | Potency [4] 0.0743 µM | Potency [8] 0.0469 µM | Potency [9] 0.059 µM | Potency [5] 17.8 µM | Potency [6] 12.6 µM

Oc1ccc(-c2ccc(-c3cc(Nc4cccc(CNC5CC5)c4)n[nH]3)cc2)c(O)c1
active: Potency [1] 833 nM | Potency [2] 0.461 µM | Potency [10] 2.35 µM | Potency [12] 2.35 µM | Potency [4] 1.66 µM | Potency [8] 4.69 µM | Potency [9] 7.43 µM | Potency [5] 25.1 µM | Potency [6] 10 µM

Cn1cnc2c(F)c(Nc3ccc(Br)cc3F)c(C(=O)NOCCO)cc21
active: Potency [1] 206 nM | Potency [2] 0.146 µM
inactive: Potency [10] | Potency [11] | Potency [6]

Cc1ccc(C(=O)Nc2ccc(CN3CCN(C)CC3)c(C(F)(F)F)c2)cc1C#Cc1cnc2cccnn12
inactive: Potency [1]
active: Potency [2] 0.0053 µM | Potency [7] 0.935 µM | Potency [6] 4.47 µM

CCC[C@H](Nc1nc(-c2ccc(NC(=O)NCC)c(OC)c2)ncc1C)c1cccnc1
active: Potency [1] 74.2 nM | Potency [2] 0.118 µM | Potency [10] 0.0418 µM | Potency [11] 0.0418 µM | Potency [12] 0.0418 µM | Potency [4] 0.0418 µM | Potency [5] 0.224 µM

COc1ccc2cc3[n+](cc2c1OC)CCc1cc2c(cc1-3)OCO2
active: Potency [1] 4.22 µM and 1.48 µM | Potency [2] 1.68 µM and 934 nM | Potency [10] 18.7 µM | Potency [12] 18.7 µM | Potency [8] 20.9 µM | Potency [9] 18.7 µM

C[C@H](Cc1ccc(O)c(O)c1)[C@@H](C)Cc1ccc(O)c(O)c1
active: Potency [1] 1460 nM | Potency [2] 1.86 µM and 1.03 µM | Potency [10] 20.9 µM | Potency [11] 16.6 µM | Potency [12] 18.7 µM
